Test results as given in PubChem BioAssay.
Unmarked numbers belong to inactive results. Activity calls are given as the source filed them. Unless noted, no stated cut-off is given here; in the data, active means inhibition above about 42%; inactive means the rest.

Assays:
[1] = StAR promoter reporter inhibitors, counter-screen for LRH-1 inverse agonist project, cell-based, luminescence, high throughput (AID 651611; in the data active means inhibition above about 28%); conditions: StAR promoter luciferase reporter counterscreen, at 3.6 µM, hits give high values
[2] = target: Nuclear receptor subfamily 5 group A member 2 (Homo sapiens) (UniProt O00482); assay: LRH-1 (NR5A2) inverse agonists, retest, confirmation, cell-based, luminescence (AID 651613); conditions: cell-based LRH-1 luciferase reporter, inverse agonism; at 3.6 µM; hits give high values;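 further: HEK293T cells co-transfected with LRH-1 and StAR promoter luciferase reporter; 0% = vehicle wells and 100% = parental cells lacking receptor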
Chain of Nuclear receptor subfamily 5 group A member 2 (Homo sapiens) (O00482 whole entry, looked up): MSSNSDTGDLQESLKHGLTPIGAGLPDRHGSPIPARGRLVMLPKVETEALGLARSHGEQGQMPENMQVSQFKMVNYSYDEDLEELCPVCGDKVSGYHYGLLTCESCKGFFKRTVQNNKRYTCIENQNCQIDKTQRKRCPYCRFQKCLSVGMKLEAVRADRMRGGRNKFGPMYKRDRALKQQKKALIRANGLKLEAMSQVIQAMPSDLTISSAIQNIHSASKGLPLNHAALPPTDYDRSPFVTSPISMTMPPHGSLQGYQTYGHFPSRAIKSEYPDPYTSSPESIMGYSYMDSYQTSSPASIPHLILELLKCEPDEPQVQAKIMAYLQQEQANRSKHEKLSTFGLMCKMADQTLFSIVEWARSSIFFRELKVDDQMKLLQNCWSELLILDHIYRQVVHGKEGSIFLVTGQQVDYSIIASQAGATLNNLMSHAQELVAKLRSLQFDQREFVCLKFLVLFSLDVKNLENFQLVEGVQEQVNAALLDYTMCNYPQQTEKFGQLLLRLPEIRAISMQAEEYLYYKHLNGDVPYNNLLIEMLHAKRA

[3] = target: Steroidogenic factor 1 (Homo sapiens) (UniProt Q13285); assay: SF1 (NR5A1) inverse agonists, counter-screen for LRH-1 inverse agonist project, cell-based, luminescence, high throughput (AID 651614; in the data active means inhibition above about 44%;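 further: cells cotransfected with StAR promoter reporter and SF1 expression vector; 0% = vehicle on cells with receptor and 100% = vehicle on cells lacking receptor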); conditions: cell-based SF1 luciferase reporter, at 3.6 µM, hits give high values
Chain of Steroidogenic factor 1 (Homo sapiens) (Q13285 whole entry, looked up, the tested form may be a part): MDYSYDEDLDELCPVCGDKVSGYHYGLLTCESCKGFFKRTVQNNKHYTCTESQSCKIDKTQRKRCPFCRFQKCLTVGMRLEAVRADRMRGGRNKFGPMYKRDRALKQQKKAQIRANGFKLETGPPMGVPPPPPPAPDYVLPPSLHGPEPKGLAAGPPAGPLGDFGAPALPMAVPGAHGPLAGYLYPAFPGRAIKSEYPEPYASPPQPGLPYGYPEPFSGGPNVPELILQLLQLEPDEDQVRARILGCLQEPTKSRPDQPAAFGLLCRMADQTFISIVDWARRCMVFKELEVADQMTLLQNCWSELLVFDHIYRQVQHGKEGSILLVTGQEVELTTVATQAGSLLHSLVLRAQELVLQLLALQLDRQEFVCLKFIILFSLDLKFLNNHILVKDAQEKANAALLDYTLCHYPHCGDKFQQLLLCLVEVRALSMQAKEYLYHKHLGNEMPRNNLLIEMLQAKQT

[4] = VP16 transactivation reporter inhibitors, counter-screen for LRH-1 inverse agonist project, cell-based, luminescence, high throughput (AID 651615; in the data active means inhibition above about 33%); conditions: Gal4-VP16 luciferase reporter cells, at 3.6 µM, hits give high values

| Structure (SMILES) | inhibition [1] | inhibition [2] | inhibition [3] | inhibition [4] |
| --- | --- | --- | --- | --- |
| CC(=O)Nc1ccc(-c2c(C)cc3oc(=O)cc(-c4ccccc4)c3c2C)cc1 | 15.9% | 57.9% (active) | 58.9% (active) | -2.96% |
| CCCCc1c(O)nc(SCC(=O)Nc2ccc(OC)cc2)n(-c2ccc(C)c(C)c2)c1=O | 24% | 60% (active) | 51% (active) | -5.8% |
| COc1ccc(NC(=O)c2cc(-c3cc(F)ccc3OC)n[nH]2)cc1OC | 28.8% (active) | 43.6% (active) | 49.4% (active) | 52% (active) |
| Cc1ccc(C2CC(C(F)(F)F)n3nc(C(=O)NCc4ccco4)cc3N2)cc1 (stereo unspecified) | 0.64% | 44.1% (active) | 44.8% (active) | -8.91% |
| O=C(CSc1nc2cccc(F)c2c(=O)n1-c1ccccc1)Nc1ccc2c(c1)CCC2 | 19.2% | 57.3% (active) | 57.5% (active) | -5.06% |
| CCCc1nnc(SCC(=O)Nc2ccc(C(=O)OCC)cc2)o1 | 5.44% | 56.6% (active) | 60.7% (active) | -15.5% |
| O=[N+]([O-])c1ccc(COc2cccc(CNc3ccc(Br)cc3)c2)cc1 | 3.67% | 48.8% (active) | 37.4% | -6.59% |
| CC12CCC(=O)N1c1c(sc3nc(N4CCOCC4)c4c(c13)CCCC4)C(=O)N2 (stereo unspecified) | 11.1% | 63.7% (active) | 53.7% (active) | -1.67% |
| Cc1ccc(NC(=O)c2ccc([N+](=O)[O-])o2)cc1S(=O)(=O)N1CCOCC1 | 17.7% | 58.5% (active) | 58.8% (active) | -4.03% |
| COc1ccc(CCNC(=O)CSc2nnc(CNC(=O)c3cccs3)o2)cc1OC | 4.32% | 56.7% (active) | 50% (active) | 1.47% |
| NC1=CC(=O)C(=O)c2ccccc21 | 29.2% (active) | 54.9% (active) | 47% (active) | -6.09% |
| COc1cccc2c1C1COC3C4CC(C(=O)O)C(C(C2)N13)N4C (stereo unspecified) | 29.8% (active) | 45.4% (active) | 72.3% (active) | -10.2% |
| CCCc1cc(=O)oc2cc3oc(C)c(C)c3cc12 | -1.82% | 52.3% (active) | 50.5% (active) | -5.27% |
| CCc1ccccc1NC(=O)CSc1nnc([C@@H]2CCCN2C(=O)OC(C)(C)C)o1 | 16.4% | 50.5% (active) | 59% (active) | -8.78% |
| CC(=O)Nc1cc(-c2ccccc2N(C)C)cn2c(-c3ccc(S(C)(=O)=O)cc3)cnc12 | 7.26% | 49.8% (active) | 36.5% | -14.6% |
| Cc1cc(Br)ccc1NC(=O)CN1C(=O)CCC1=O | 7.63% | 58.1% (active) | 72.2% (active) | 4.01% |
| O=C(CSc1ncccc1-c1nc2ccccc2[nH]1)Nc1ccc2c(c1)OCCO2 | -8.79% | -2.1% | 5.63% | -15.5% |
| CC1=[N+](C)c2c(ccc3cccnc23)C1(C)C | 12.2% | 38.6% | 58.7% (active) | 29.2% |
| Cc1ccc(NC(=O)CSc2ccc3c(c2)OCCO3)c(O)c1 | 11.1% | 54.6% (active) | 46.5% (active) | 35.5% (active) |
| COc1ccc(C2=CC(=O)OC3(CCCCC3)O2)cc1 | 15.4% | 63.9% (active) | 45.4% (active) | 6.01% |
| O=C(C1=C[C@@H](C2CCCCC2)C[C@@H](OCc2ccc(CO)cc2)O1)N1CCN(Cc2ccc3c(c2)OCO3)CC1 | 12% | 46.2% (active) | 40.6% | 4.7% |
| O=C(CCl)Nc1ccc2c(c1)OCO2 | 37.1% (active) | 60.3% (active) | 62.4% (active) | -14.7% |
| CCc1cc(=O)oc2cc(C)cc(OCC(=O)NC3CC3)c12 | -0.05% | 66.5% (active) | 55.9% (active) | 10.2% |
| Cc1cc([N+](=O)[O-])ccc1NCc1ccc2ccccc2c1 | 1.75% | 43.1% (active) | 38.8% | 2.64% |
